Shown is part of a subset that was picked to be rich in hits.
DT40 TDP1 no CPT = qHTS for Inhibitors of human tyrosyl-DNA phosphodiesterase 1 (TDP1): qHTS in cells in absence of CPT; Potency, µM (doses to about 46.2 µM), inactives show at the highest dose activity change, negative = growth inhibition, actives largely listed as inhibitors; actives 15% (n = 420,000); DT40 Tdp1-/- hTDP1 cells, no CPT, ATP luminescence, 48 h; further: potency means the concentration at half of the fitted maximal effect; nearly all actives have a fitted effect of over 55% in size
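Stably hTDP1-transfected Tdp1-null chicken DT40 cells were treated with library compounds minus camptothecin and grown for at least 48 hr at 37 °C, after which cellular ATP was quantified by luminescence.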
HT1080-NT tox = kills 2HG-producing HT-1080-NT fibrosarcoma cells; HT-1080-NT fibrosarcoma viability, CellTiter-Glo ATP luminescence, 48 h; actives 1.6% (n = 360,000); Potency, µM (highest dose often 46.1 µM), for the others: at the highest dose activity, negative = less viability, actives largely listed as cytotoxic;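 further: NT is the 2HG producing partner of a matched IDH1 knockdown line; potency means the concentration at half of the fitted maximal effect; 0% = DMSO-treated cells and -100% = media-only wells without cells; nearly all actives have a fitted effect of over 55% in size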
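Compounds were tested in concentration-response format on HT-1080-NT cells for 48 hours at 37 degrees C. Cell viability came from CellTiter-Glo luminescence; curves were classified by r2, response magnitude and activity.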
IL-1B inflam inh = inhibitors of inflammasome signaling (IL-1 beta secretion); activity change, % at 57.5 µM; THP-1 LPS/ATP IL-1B secretion, AlphaLISA, 16 h; stronger effect = lower value; actives 4.7% (n = 360,000); in the data active means activity change below about -50%; inconclusive means mostly about -30% to -49%
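THP-1 cells pretreated 1 hr with compounds (up to 57.5 uM final), then stimulated with LPS (250 ng/mL final) plus ATP (1.25 mM final); secreted IL-1B measured by AlphaLISA after 16 hr, decreased signal indicating inhibition.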
12-LOX inh = blocks human arachidonate 12S-lipoxygenase; actives 1.1% (n = 580,000); P18054; Potency, µM (doses to about 108 µM), inactives show at the top dose activity change, negative = inhibition, actives largely listed as inhibitors; purified 12hLO, xylenol orange hydroperoxide absorbance; AID 1671190; further: potency means the concentration at half of the fitted maximal effect
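Purified human 12hLO (150 nM final) in 25 mM Hepes, 0.01% Triton X-100, pH 7.0 was preincubated 15 min at room temperature with compound. Then 40 uM arachidonic acid was added, 30 min. Hydroperoxide was read by Fe-XO absorbance ratio 573/405 nm.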
TDP1 cell CPT = DT40-hTDP1 cell growth loss with CPT; chicken DT40 Tdp1-/-;hTDP1 cells + 20 nM CPT, ATP luminescence, 48 h; Potency, µM (doses to about 46.2 µM), without a hit: at the highest dose activity change, negative = growth inhibition, most hits filed as inhibitors; actives 12% (n = 420,000); further: potency means the concentration at half of the fitted maximal effect; nearly all actives have a fitted effect of over 55% in size
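Chicken DT40 Tdp1-/- cells stably complemented with human TDP1 were seeded at 400 cells/well in medium containing 20 nM camptothecin, exposed to pin-transferred compounds, and grown at 37 °C for at least 48 hr. Viability was read as ATP luminescence.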
HT1080 IDH1KD tx = toxicity to HT-1080 IDH1 knockdown cells (counter line). HT-1080 IDH1 knockdown viability, ATP luminescence, 48 h. Potency, µM (top dose mostly 46.1 µM), for inactives: at the top dose activity, negative = toxicity, actives largely listed as cytotoxic. actives 2% (n = 360,000);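 further: potency means the concentration at half of the fitted maximal effect; 0% = DMSO wells and -100% = cell-free medium wells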
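After a 2 h attachment period, IDH1KD HT-1080 cells took pin-transferred compound for 48 h at 37 °C; ATP-based luminescence after 10 min room-temperature reagent incubation reported viability.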
Active calls of the source: *; u = inconclusive; x = no result given; [ ] = remark or other dose. Unless noted, the call rests on the fitted dose curve; in most records, active means well fitted curve in the direction sought with a large enough effect; inconclusive means small, poorly fitted or top-dose-only effect, or another doubt; inactive means no such curve, though single readings can be large; an effect the other way counts as inactive or inconclusive. Unless noted, on the % scale 0 is the no-effect control and ±100 the full control effect.

SMILES	DT40 TDP1 no CPT	HT1080-NT tox	IL-1B inflam inh	12-LOX inh	TDP1 cell CPT	HT1080 IDH1KD tx
S=C(NCCSc1ccc(Cl)cc1)Nc1cccc(Cl)c1	x	x	x	35.5µM*	x	x
COc1cc(C(=O)Nc2nc(C)c(Cc3ccc4c(c3)OCO4)s2)cc(OC)c1OC	2.06µM*	4.11µM*	-10.2	u	1.3µM*	4.61µM*
CN(Cc1ccc(F)cc1)C(=O)c1cccc(S(=O)(=O)N2CCN(Cc3ccccc3)CC2)c1	13µM*	-22.9%	-60.9*	u	20.6µM*	-9.3%
COc1ccc(NS(=O)(=O)c2cccc(C(=O)N3CCN(C(=O)c4ccco4)CC3)c2)cc1	-27.1%	-1.8%	41.0	350.6%	9.2µM*	-0.8%
COc1ccc(CCCn2ccnc2-c2cn(C3CCNCC3)nn2)cc1	x	x	x	74.7%	x	x
CCCCCC(=O)Nc1ccccc1N1CCN(c2ccccc2)CC1	u	-23.3%	-88.4*	1.3%	u	4.2%
CC(OC(=O)c1cc(=O)[nH]c2ccccc12)C(=O)N1CCCCCC1 (stereo not drawn)	x	x	x	-7.4%	x	x
NS(=O)(=O)c1ccc(Nc2ccc3cc(S(=O)(=O)N4CCCCC4)ccc3n2)cc1	u	0.4%	u	-17.6%	u	-0.1%
Cc1ccc2nc(-c3cccc(S(=O)(=O)N4CC(C)OC(C)C4)c3)cn2c1 (stereo not drawn)	14.6µM*	-0.9%	-24.6	4.1%	u	-11.6%
CCOc1c(Cl)cc(CNC(C)(C)CC(C)(C)C)cc1OC	20.6µM*	u	-11.6	-0.4%	u	u
CS(=O)(=O)c1ncc(Cl)c(C(=O)N(Cc2ccc(Cl)cc2)Cc2ccco2)n1	1.3µM*	x	x	-26.2%	0.651µM*	x
Cc1ccc(SCC(=O)Nc2ccc(S(=O)(=O)Nc3nccs3)cc2)cc1	3.66µM*	3.5%	-10.7	-11.4%	u	3.0%
Cc1ccccc1C(C(=O)NCc1ccco1)N(CC1CCCO1)C(=O)Cn1nnc2ccccc21 (stereo not drawn)	-28.3%	-3.2%	-14.4	0.0%	u	13.0%
C=CCCCCCCCCC(=O)N1CCN(c2cc3c(cc2F)c(=O)c(C(=O)O)cn3CC)CC1	u	1.7%	27.7	3.2%	20.6µM*	7.0%
CCN(CC)S(=O)(=O)c1ccc(-c2cn3ccccc3n2)cc1	14.6µM*	-4.7%	-27.2	3.6%	u	-3.1%
COc1ccc2c(=O)c(Oc3ccc(C)cc3)c(C(F)(F)F)oc2c1	x	x	x	18.2%	x	x
COc1cccc(OCc2cc(C(=O)NCc3ccccn3)no2)c1	u	12.1%	-4.6	11.5%	3.1%	18.0%
CN(C(=O)CSc1nc(-c2ccccc2)cn1N)C(c1ccccc1)c1ccccc1	25.9µM*	u	u	-23.7%	20.6µM*	u
CC(C)c1nnc(NC(=O)c2nc(S(=O)(=O)Cc3ccc(F)cc3)ncc2Cl)s1	4.11µM*	25.9µM*	-105.3*	-2.6%	4.61µM*	23.1µM*
Cc1ccc(C(=O)OCC(=O)NC2CCCC(C)C2C)cc1S(=O)(=O)N1CCCCC1 (stereo not drawn)	u	-17.6%[9.24 µM]	9.2	-17.9%	20.6µM*	-2.7%
CCCC(=O)Nc1c(S(=O)(=O)c2ccc(F)cc2)c(C)c(C)n1CC(C)C	x	x	x	21.0%	x	x
CC(C)Cn1c(N)c(S(=O)(=O)c2cccs2)c2nc3ccccc3nc21	u	-3.8%	u	0.0%	16.4µM*	-9.7%
CCOC(=O)N1CCN(Cc2ccc3c(c2)CN(C(=O)c2cc(-c4ccccc4)on2)CCO3)CC1	20.6µM*	x	x	18.1%	-6.4%[9.04 µM]	x
CCc1oc2ccccc2c1/C=N/O	x	x	x	-2.9%	x	x
